# Reference: ChEMBL document CHEMBL4513216, “Probing the Open Global Health Chemical Diversity Library for Multistage-Active Starting Points for Next-Generation Antimalarials” (ACS Infect Dis, 2020)
# The whole screen tested about 68,000 compounds, of which about 2,700 (4%) showed an effect of 50% or more. Only a selection was taken, and strong results are over-represented in it overall.
# System: Plasmodium berghei
# Assay: Screen against P. berghei liver stage (PbLuc), transformed with Luciferase, at 2uM
# Format: functional, HepG2
# Settings: tested at 2 uM
row,SMILES,INHIBITION
1,Cn1cnc(-c2ccc(F)cc2)c1NC(=O)CCNC(=O)C(C)(C)C,37.66%
2,CC1CN(CCC(=O)NCCc2cccnc2)Cc2ccccc2O1 (stereo not drawn),52.3%
3,CC(Cc1cccs1)NC(=O)CCn1cccn1 (stereo not drawn),0.66%
4,FC(F)(F)c1nc(NC2CCCCC2)c2ccccc2n1,52.43%
5,COc1cccc([C@H]2CN(C(C)=O)[C@@H]3CCN(Cc4ccsc4)C[C@H]23)c1,-24.17%
6,COCC(=O)N1CC[C@H]2C[C@H](c3nnc(C4CC4)o3)O[C@@H]2C1,50.61%
7,Cc1cnn(CC(=O)NCC2CCN(c3cc(Cl)ccc3C)C2)c1 (stereo not drawn),80.06%
8,Cc1occc1C(=O)N1CCC2(CCCN(c3ncc(F)cn3)C2)C1 (stereo not drawn),-13.37%
9,Cc1nnc(N2CCC(CS(N)(=O)=O)CC2)c(C#N)c1C,46.52%
10,CCCS(=O)(=O)N1CCC2(CCCN(Cc3cccc(F)c3F)C2=O)C1 (stereo not drawn),50.59%
11,Cc1cn2nc(N3CCCC3CC(C)(C)C)sc2n1 (stereo not drawn),29.11%
12,CCC(C)(CC(=O)OC)NC(=O)c1ccc(C(C)=O)cc1 (stereo not drawn),27.85%
13,Cc1ncc(CN2CCC(c3nc4cc(Cl)ccc4o3)CC2)s1,56.38%
14,O=C(O)c1cc(S(=O)(=O)Nc2ccc(F)cc2F)cc2c1OCCO2,-29.54%
15,CC(C)Cc1cc(C(=O)NC(C)C)[nH]n1,31.66%
16,CC(C)(C)c1nnc(CN2CCCC(Cn3cncn3)C2)o1 (stereo not drawn),15.31%
17,COc1ccc(OC)c(C2CCN(C(=O)C3CCS(=O)(=O)CC3)C2)c1 (stereo not drawn),-18.57%
18,CN(CCCNc1cc(N2CCCC2CO)ncn1)S(C)(=O)=O (stereo not drawn),22.75%
19,Cc1nc[nH]c1CNCc1cccnc1N(C)C1CCCCC1,-15.91%
20,CCN(Cc1ccoc1)C(=O)NC1CCN(C(=O)OC(C)(C)C)C1 (stereo not drawn),7.93%
21,COc1ncccc1CNC(=O)NCCNS(C)(=O)=O,6.3%
22,N#Cc1cccc(NC(=O)C2CCCN2c2nccs2)c1 (stereo not drawn),6.77%
23,CC(C)NC(=O)C1CN(C(=O)Nc2ccccc2)CC12CCOCC2 (stereo not drawn),47.1%
24,CC(C)CN1CCNC(=O)C12CCN(S(=O)(=O)c1ccc(F)cc1)CC2,55.66%
25,COc1c(CNC2CCOc3c(Cl)cccc32)c(C)nn1C (stereo not drawn),24.64%
26,CCCN(C)S(=O)(=O)N1CCCC1c1ccco1 (stereo not drawn),-3.57%

row,SMILES,INHIBITION
1,Cn1ccc(C(=O)Nc2cccc(-c3ccc4c(c3)CCO4)n2)cc1=O,-17.18%
2,CC(C)N1CCC2(CC1)CC(CC(N)=O)c1ccc(F)cc12 (stereo not drawn),-94.52%
3,Nc1no[n+]([O-])c1C(=O)NCc1ccco1,84.12%
4,c1ccc(OCc2nnn3c2CN(c2ncccn2)CCC3)nc1,-7.52%
5,Cc1nc2ncc3c(=O)n(C)ccc3n2n1,-42.16%
6,CCN(CC)CCNC(=O)CCc1c(C)nn(-c2ccc(Cl)cc2)c1C,36.85%
7,O=C(NC1CC1)[C@@H]1CCO[C@@H]2CCN(Cc3ccco3)C[C@H]21,46.73%
8,Cn1ccc(CN2CCCC23CCN(Cc2cccc(F)c2)CC3)n1,1.81%
9,Cc1cccc(S(=O)(=O)N2C[C@@H]3C[C@H](C(=O)NC4CCC4)[C@H](C2)O3)c1,12.57%
10,c1cncc(-c2noc(CN3CCCC3Cn3cccn3)n2)c1 (stereo not drawn),5.59%
11,Cc1cc(CN2CCC(c3ccnn3CCO)CC2)no1,20.28%
12,O=C(Cc1ccccn1)N1CCc2nc(-c3cnccn3)nc(O)c2C1,41.31%
13,COc1ccc(CN2CCOC[C@H](Oc3cccnc3)C2)cc1,27.04%
14,Cc1c(F)cccc1S(=O)(=O)NCCN,39.23%
15,CN(C(=O)C1CCN(Cc2cnc3ccccn23)CC1)c1ccccc1,4.07%
16,CC(C)CN(CC(O)c1ccc(F)cc1)C(=O)c1cnsn1 (stereo not drawn),-36.72%
17,CCCN1CCN(C(=O)c2cccc(C)n2)[C@H]2CS(=O)(=O)C[C@H]21,6.84%
18,CCN(CC1CCCN(CCc2cccc(OC)c2)C1)C(=O)CN(C)C (stereo not drawn),-85.72%
19,COCCN1CC[C@]2(CN(C(=O)c3ccc[nH]3)C[C@H]2C)C1=O,16.21%
20,COc1ccc(CNC(=O)Nc2cccnc2N2CCCC2)cc1O,24.15%
21,CCc1cnc(CN(C(C)=O)C2CCN(CC(=O)N3CCCC3)C2)o1 (stereo not drawn),75.98%
22,CCN(CC)C1CCN(C(=O)c2cc(-n3cccn3)ccc2Cl)CC1,-16.01%
23,O=C(CCN1CCc2ccccc21)N1C[C@@H](O)[C@H](N2CCCC2)C1,15.72%
24,O=C(C[C@@H]1COC[C@H]2CN(C(=O)c3cccnc3)C[C@@H]12)N1CCOCC1,22.89%
25,COc1ccnc(C(=O)N2CCCC(c3noc(C)n3)C2)c1 (stereo not drawn),11.71%
26,c1ccc(-c2cccc(-c3ccn(CCN4CCCCC4)n3)c2)nc1,63.1%

row,SMILES,INHIBITION
1,CC(C)(C)n1nc(C2CC2)cc1C(=O)NC1CCN(CC(N)=O)CC1,40.97%
2,CCc1c(C)nc2cc(C3CCN(Cc4cccc(F)c4)C3)nn2c1O (stereo not drawn),65.74%
3,c1ccc(CN2Cc3[nH]nc(COCC4CC4)c3C2)nc1,28.5%
4,O=S(=O)(Cc1ccc(Br)cc1)NCCO,17.51%
5,COC(=O)c1sc2cccc(F)c2c1CNC(=O)C1CC1,15.28%
6,Cc1cc(C)cc(OCC(=O)N2CCC2)c1,16.8%
7,CC(=O)NCc1cc2n(n1)CCN(Cc1ccccc1OC(F)(F)F)C2,27.52%
8,C[C@H]1C[C@H]2CN(S(=O)(=O)c3ccc(F)cc3)CC[C@@H]2O1,-21.77%
9,COc1cccc2c1OCC(NC(=O)NCCc1ccccn1)C2 (stereo not drawn),40.59%
10,COc1cc(N2CCC3(CCCN(Cc4ccccn4)C3)C2)ncn1 (stereo not drawn),-21.32%
11,CN(C)C(=O)c1cccc(CN2CCOC(Cn3cccn3)C2)c1 (stereo not drawn),-21.39%
12,Cc1nc(C)n(CC2CCCN2CC(=O)NCCC2=CCCCC2)n1 (stereo not drawn),24.17%
13,FC(F)(F)c1ccnc(N2CCC(c3nccn3CC3CC3)CC2)n1,-0.62%
14,CN1CCCC1CCn1ccnc1-c1ccc2ccccc2n1 (stereo not drawn),5.55%
15,CCN(CC)S(=O)(=O)N1CCCC1c1cccc(Nc2ncc(C)s2)n1 (stereo not drawn),56.16%
16,CC(C)COCCC(=O)Nc1cccnc1-n1cncn1,22.88%
17,COC(=O)CC(c1ccc(OC)c(OC)c1OC)c1c(O)n[nH]c1C (stereo not drawn),-8.07%
18,CC1(C)CNC(=O)c2nc(C3CCN(C(=O)C4CC4)CC3)[nH]c2C1,33.4%
19,O=C(Nc1c(N2CCCC2)cccc1N1CCCC1)c1cnsn1,52.38%
20,Cc1cc2c(cc1Cl)C=CC1(CCN(CC(=O)N3CCOCC3)CC1)O2,-4.78%
21,COCCN1CCN(c2cccc(C)n2)Cc2ccc(C)nc21,-21.77%
22,COC(C)C(=O)NS(=O)(=O)c1ccc(F)c(C(F)(F)F)c1 (stereo not drawn),35.7%
23,CC(NC(=O)c1ccc(=O)n(C)c1)c1ccccc1-n1cccn1 (stereo not drawn),51.64%
24,Cn1nc(Br)c2c(NCCCS(N)(=O)=O)ncnc21,-5.61%
25,COCCn1cc(C(=O)N2CCCC2c2cccc(C)c2)ccc1=O (stereo not drawn),9.5%
26,Cc1nc(COc2ccc(N(C)S(C)(=O)=O)cc2)sc1C,-26.08%

row,SMILES,INHIBITION
1,Cc1cc(CN2CCC(CNC(=O)CN3CCCCCC3)C2)[nH]n1 (stereo not drawn),63.17%
2,CCn1nc(C)c(CNC(=O)c2cn(CC3CCCO3)nn2)c1C (stereo not drawn),-32.59%
3,CC(=O)N(C)Cc1ccccc1NCc1c(C)noc1C,47.68%
4,Cc1nc(-c2ccsc2)ccc1C(=O)NCCCN1CCOCC1,-10.47%
5,O=C(c1cncc(NCC2COc3ccccc3C2)n1)N1CCCC1 (stereo not drawn),50.3%
6,Fc1ccc(CN2CCCC(c3nccnc3-n3ccnc3)C2)cc1 (stereo not drawn),50.74%
7,O=C(C1CCCO1)N1CCC2(CC1)COCCN(Cc1ccncc1)C2 (stereo not drawn),-66.98%
8,O=C(O)c1csc(S(=O)(=O)Nc2c(F)cccc2-n2cccn2)c1,-51.5%
9,CCS(=O)(=O)N1CCOC(CCCc2ccccc2)C1 (stereo not drawn),1.94%
10,CCCc1nccn1-c1ccc(C(O)CN2CCOCC2)cc1 (stereo not drawn),62%
11,Cc1ccc(C(=O)N2CCC3(CC2)CCN(CCN(C)C)C3=O)cn1,39.92%
12,CCOc1ccc(SCCNS(=O)(=O)CC)cc1,20.15%
13,O=C(NC1CCCC1)N1CC[C@H]2[C@H]1CCN2c1nncs1,49.25%
14,Cn1c(C2CC2)nc2c1CCN(CC(=O)Nc1nncs1)C2,22.51%
15,Cc1nc(N)cc(N2CCCC(COc3cccc(F)c3)C2)n1 (stereo not drawn),59.8%
16,COc1cccc2c1OCC(CNC(=O)Cn1ccnc1C)C2 (stereo not drawn),50.32%
17,Cc1ccc(S(=O)(=O)NC(=O)CCOCc2ccccc2)s1,53.13%
18,Cc1csc(C2CCCN(C(=O)c3cnn4ccc(C)nc34)C2)n1 (stereo not drawn),14.96%
19,Cn1ccnc(Sc2ccc(O)cc2)c1=O,-31.15%
20,CC(Cc1c(F)cccc1F)NC(=O)CSCC(N)=O (stereo not drawn),14.19%
21,CCOCCN1CCC(C(=O)c2cc(F)ccc2F)CC1,43%
22,Cc1ccc(CN2CCOC3(CCCN(c4cccc(F)c4)C3)C2)o1 (stereo not drawn),22.15%
23,Cc1csc2c(=O)n(CCN3CCNCC3)cnc12,23.68%
24,N#CCC(=O)NCc1nnc2n1CCN(Cc1ccco1)C2,-4.53%
25,Cc1noc(C)c1CN1CCC(c2nc3cc(Cl)ccc3o2)CC1,32.43%
